The structures appear in SMILES notation. Results filed as inconclusive are left out. Calls of active or inactive are those of the source. Unless noted, calls follow the shape of the dose curve; as a rule, active = well fitted curve in the direction sought with a large enough effect in the repeat runs; inconclusive = weak or mixed curves; inactive = no such curve, though single readings can be large; an effect the other way counts as inactive or inconclusive.

A short description of test [1]: qHTS assay to identify small molecule antagonists of the androgen receptor (AR) signaling pathway using the MDA cell line in the presence of 0.5 nM R1881 - cell viability counter screen (AID 1259242). Also: nearly all actives have a fitted effect of over 45% in size. In a few lines: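 Live-cell protease fluorescence, CellTiter-Fluor, 30 min at 37C. Cells: MDA-kb2, 3,000/well, preincubated 5 hr. Compounds plus 0.5 nM R1881 final, 16 hr, 37C, 0% CO2.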

Test [2] addresses Estrogen receptor (Homo sapiens) (UniProt P03372). In words: qHTS assay to identify small molecule antagonists of the estrogen receptor alpha (ER-alpha) signaling pathway using the BG1 cell line in the presence of 0.1 nM 17-beta-estradiol (AID 1259244). Also: nearly all actives have a fitted effect of over 50% in size. The gist of the method: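 Luminescence after ONE-Glo (30 min, room temperature) measured ERE-luciferase activity in VM7Luc4E2 cells treated 22 h with compound and 0.1 nM final 17beta-estradiol as stimulator.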
A general note: In qHTS, concentration-response curves come from the screen itself.

The nature of test [3]: qHTS assay to identify small molecule HDAC inhibitors (AID 1259364).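 Also: wild-type HCT-116 cells with endogenous class I/II HDAC activity; top concentration of the series differs between compounds; nearly all actives have a fitted effect of over 45% in size.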 The gist of the method:
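HCT-116 (wild type), 1,500 cells/well, overnight; compound 2 hr 37C 5% CO2; HDAC-Glo I/II reagent 30 min RT; luminescence readout.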

Test [4] can be described thus: qHTS assay to identify small molecule HDAC inhibitors - cell viability counter screen (AID 1259365). Also: series mostly up to about 92 µM; nearly all actives have a fitted effect of over 50% in size. In a few lines:
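HCT-116 (wild type), 1,500 cells/well, overnight 37C/5% CO2; compound in DMSO 2hr; CellTiter-Glo 30min RT; luminescence read.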

The nature of test [5]: qHTS assay to identify small molecule agonists of the sonic hedgehog signaling (Shh) pathway - cell viability counter screen (AID 1259366). Also: nearly all actives have a fitted effect of over 50% in size. In a few lines: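 CellTiter-Fluor fluorescence read-out, 1 hr at 37C, added after 23hr compound exposure. Cells: 3T3 Gli1-Luc, an NIH/3T3 clone with stably integrated Gli1-Luc reporter, plated 4hr before compound.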
Test [6] is described as follows: qHTS assay to identify small molecule antagonists of the sonic hedgehog signaling (Shh) pathway - cell viability counter screen (AID 1259367). Also: nearly all actives have a fitted effect of over 55% in size. In a few lines: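 Conditioned medium drove Shh signaling in 3T3 Gli1-Luc cells exposed to compounds at 37C and 5% CO2. Viability was determined from CellTiter-Fluor fluorescence, with reagent incubated 1 hr after 23 hr of treatment.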

Test [7] in a line: qHTS assay to identify small molecule agonists of the sonic hedgehog signaling (Shh) pathway (AID 1259368; calls by dose curve;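 also: NIH/3T3-derived 3T3Gli1-Luc cells carrying a stable Gli1-driven firefly luciferase reporter; series mostly up to about 92 µM; nearly all actives have a fitted effect of over 15% in size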). The gist of the method:
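Read-out: firefly luciferase luminescence from a Gli1 response element reporter stably integrated in NIH/3T3-derived 3T3Gli1-Luc cells, measured 30 min at room temperature after reagent addition. Compound exposure lasted 24 hr at 37 C, 5% CO2.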

The nature of test [8]: qHTS assay to identify small molecule antagonists of the sonic hedgehog signaling (Shh) pathway (AID 1259369; calls by dose curve; also: nearly all actives have a fitted effect of over 45% in size; also: potency is read from the fitted curve at half-maximal effect). In a few lines: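 Luminescence readout: firefly Luc under Gli1 response element in 3T3Gli1-Luc cells (NIH/3T3 clone). Antagonist mode, stimulation by conditioned medium; compound exposure 24hr at 37 C, 5% CO2.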
Test [9] has as its target Estrogen receptor beta (Homo sapiens) (UniProt Q92731). The test is described as follows: qHTS assay to identify small molecule antagonists of the estrogen receptor beta (ER-beta) signaling pathway (AID 1259378; active = well fitted inhibition curve with a large enough effect in the signal ratio in the repeat runs, not every such curve was filed as active; the % refers to the signal ratio). The gist of the method:
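ER-beta-UAS-bla HEK293T (GripTite) cells in 2% charcoal-stripped FBS medium were preincubated 6 hr at 37C, dosed with compound, then stimulated with 1 nM E2 (final) for 16 hr; beta-lactamase reporter read by B/G FRET fluorescence after 2 hr substrate loading.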

The nature of test [10]: qHTS assay to identify small molecule agonists of the androgen receptor (AR) signaling pathway in the presence of an antagonist - cell viability counter screen (AID 1259379).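 Also: MDA-kb2 human breast cancer cells carrying an MMTV luciferase reporter; series mostly up to about 92 µM; nearly all actives have a fitted effect of over 25% in size.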 The gist of the method: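 Viability counter screen: CellTiter-Fluor fluorescence, measured in the same wells as the luciferase read-out. MDA-kb2 cells, 3,000/well, with nilutamide at 3.0uM final and compounds at 15 concentrations, 16 hr at 37C, 0% CO2.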

Test [11] in a line: qHTS assay to identify small molecule agonists of the estrogen receptor beta (ER-beta) signaling pathway - cell viability counter screen (AID 1259380). Also: nearly all actives have a fitted effect of over 30% in size. The gist of the method:
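Luminescence read-out (CellTiter-Glo, 30 min, room temp) taken in the same wells as the beta-lactamase reporter assay; ER-beta-UAS-bla HEK293T cells exposed to DMSO-dissolved compounds for 16 hr at 37C in 2% charcoal-stripped FBS medium.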

Test [12] can be described thus: qHTS assay to identify small molecule antagonists of the estrogen receptor beta (ER-beta) signaling pathway - cell viability counter screen (AID 1259382). Also: series mostly up to about 92 µM; nearly all actives have a fitted effect of over 55% in size. In a few lines: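 Luminescent ATP read-out (CellTiter-Glo, 30 min, RT) taken in the same wells as the bla reporter assay. HEK293T ER-beta-UAS-bla cells in 2% charcoal-stripped FBS were exposed to compounds with 1nM E2 for 16 hr at 37C.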

Test [13] has as its target Estrogen receptor (Homo sapiens) (UniProt P03372). The test is described as follows: qHTS assay to identify small molecule agonists of the estrogen receptor alpha (ER-alpha) signaling pathway in the presence of an antagonist (AID 1259383; calls by dose curve; also: top concentration of the series differs between compounds; nearly all actives have a fitted effect of over 15% in size). The gist of the method:
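Luciferase luminescence (ONE-Glo, 30min at room temperature) measured in VM7Luc4E2 cells after 22hr compound exposure at 15 concentrations, with 10.0nM ICI-182,780 final present; cells express endogenous ER-alpha and carry four EREs upstream of luciferase.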

Test [14] can be described thus: qHTS assay to identify small molecule agonists or antagonists of the thyroid stimulating hormone receptor (TSHR) signaling pathway - wild type cell line counter screen (AID 1259384; calls by dose curve). In a few lines: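 Wild-type HEK293 cells were plated 18 h at 37 C/5% CO2, pin-dosed with compound plus Ro20-1724 medium, held 30 min at room temperature, then given cAMP-d2 and anti-cAMP-cryptate; fluorescence was read after 1 h. Fifteen concentrations, triplicate.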

Test [15] deals with Thyrotropin receptor (Homo sapiens) (UniProt P16473). The test is described as follows: qHTS assay to identify small molecule antagonists of the thyroid stimulating hormone receptor (TSHR) signaling pathway (AID 1259385; calls by dose curve; also: nearly all actives have a fitted effect of over 20% in size). The gist of the method:
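TSHR-HEK293 cells were plated and held 18 h at 37C/5% CO2, then given compound plus Ro20-1724 and stimulated with TSH at 1.5 ng/mL final. After 30 min at room temperature, cAMP was detected with cAMP-d2/anti-cAMP-cryptate (1 h) by fluorescence.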

Test [16] has as its target Estrogen receptor beta (Homo sapiens) (UniProt Q92731). The test is described as follows: qHTS assay to identify small molecule agonists of the estrogen receptor beta (ER-beta) signaling pathway (AID 1259377; active = well fitted activation curve with a large enough effect in the signal ratio in the repeat runs, not every such curve was filed as active; the % refers to the signal ratio). In a few lines:
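Beta-lactamase reporter readout: fluorescence of LiveBLAzer B/G FRET substrate after 2 h at room temperature, following 16 h compound treatment of ER-beta-UAS-bla HEK293T cells at 37C in 2% charcoal-stripped FBS medium.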

Test [17] is described as follows: qHTS assay to identify small molecule agonists of the estrogen receptor alpha (ER-alpha) signaling pathway in the presence of an antagonist - cell viability counter screen (AID 1259386).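 Also: cells exposed to compounds for 22 h at 37 °C before the viability read; nearly all actives have a fitted effect of over 30% in size.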 Also: potency is read from the fitted curve at half-maximal effect. The gist of the method:
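Read-out: CellTiter-Fluor fluorescence after 1hr reagent incubation, measured in the same wells as the luciferase readout. VM7Luc4E2 cells were exposed to 15 compound concentrations with 10.0nM ICI-182,780 for 22hr at 37C.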

Test [18] concerns the target Androgen receptor (Homo sapiens) (UniProt P10275). In words: qHTS assay to identify small molecule agonists of the androgen receptor (AR) signaling pathway in the presence of an antagonist (AID 1259381; calls by dose curve; also: nearly all actives have a fitted effect of over 15% in size). In a few lines:
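Luciferase read-out (ONE-Glo, 30min room temperature) in MDA-kb2 MMTV-reporter cells; agonist mode run in presence of AR antagonist nilutamide, 3.0uM final. Compounds tested as 15-point series, 16hr exposure at 37C, 0% CO2.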

A short description of test [19]: qHTS assay to identify small molecule phospholipidosis (PLD) inducers (AID 1259344; active = well fitted curve in the direction sought with a large enough effect; an effect the other way counts as inactive or inconclusive). In a few lines: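 After 4 h attachment on collagen I, HepG2 cells were dosed with compound alongside LipidTOX Red, kept 24 h at 37 C, fixed, and imaged for lamellar phospholipid pits.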

Estrogen receptor beta (Homo sapiens), sequence (Q92731 whole entry, looked up): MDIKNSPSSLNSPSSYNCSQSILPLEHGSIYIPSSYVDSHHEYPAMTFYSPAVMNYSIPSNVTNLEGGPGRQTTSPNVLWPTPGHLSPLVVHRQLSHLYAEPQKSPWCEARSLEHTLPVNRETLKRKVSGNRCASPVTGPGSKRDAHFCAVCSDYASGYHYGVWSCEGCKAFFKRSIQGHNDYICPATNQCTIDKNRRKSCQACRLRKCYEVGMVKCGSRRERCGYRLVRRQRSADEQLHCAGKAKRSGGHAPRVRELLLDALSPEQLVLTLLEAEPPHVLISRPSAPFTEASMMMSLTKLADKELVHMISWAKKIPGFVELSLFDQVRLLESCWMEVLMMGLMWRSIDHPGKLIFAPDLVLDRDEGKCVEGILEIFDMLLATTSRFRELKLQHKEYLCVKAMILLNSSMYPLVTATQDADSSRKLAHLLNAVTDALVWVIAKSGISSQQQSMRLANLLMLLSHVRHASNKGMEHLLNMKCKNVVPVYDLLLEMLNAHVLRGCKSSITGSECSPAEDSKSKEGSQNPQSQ
Estrogen receptor (Homo sapiens), sequence (P03372 whole entry, looked up): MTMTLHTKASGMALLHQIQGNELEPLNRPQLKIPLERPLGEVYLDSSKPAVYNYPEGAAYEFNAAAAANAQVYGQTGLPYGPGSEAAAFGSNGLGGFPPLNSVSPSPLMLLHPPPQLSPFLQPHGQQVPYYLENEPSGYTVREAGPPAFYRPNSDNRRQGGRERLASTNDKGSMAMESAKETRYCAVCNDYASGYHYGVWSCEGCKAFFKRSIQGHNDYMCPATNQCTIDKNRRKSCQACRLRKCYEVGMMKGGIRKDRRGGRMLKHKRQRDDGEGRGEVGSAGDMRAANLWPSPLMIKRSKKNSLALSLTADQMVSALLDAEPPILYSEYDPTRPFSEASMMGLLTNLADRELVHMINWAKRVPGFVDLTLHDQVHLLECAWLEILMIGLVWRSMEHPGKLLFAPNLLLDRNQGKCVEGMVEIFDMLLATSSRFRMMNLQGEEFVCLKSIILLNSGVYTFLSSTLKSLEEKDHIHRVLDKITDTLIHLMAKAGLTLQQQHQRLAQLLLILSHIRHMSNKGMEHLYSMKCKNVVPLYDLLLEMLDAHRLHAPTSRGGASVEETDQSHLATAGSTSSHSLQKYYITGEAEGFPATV
Thyrotropin receptor (Homo sapiens), sequence (P16473 whole entry, looked up): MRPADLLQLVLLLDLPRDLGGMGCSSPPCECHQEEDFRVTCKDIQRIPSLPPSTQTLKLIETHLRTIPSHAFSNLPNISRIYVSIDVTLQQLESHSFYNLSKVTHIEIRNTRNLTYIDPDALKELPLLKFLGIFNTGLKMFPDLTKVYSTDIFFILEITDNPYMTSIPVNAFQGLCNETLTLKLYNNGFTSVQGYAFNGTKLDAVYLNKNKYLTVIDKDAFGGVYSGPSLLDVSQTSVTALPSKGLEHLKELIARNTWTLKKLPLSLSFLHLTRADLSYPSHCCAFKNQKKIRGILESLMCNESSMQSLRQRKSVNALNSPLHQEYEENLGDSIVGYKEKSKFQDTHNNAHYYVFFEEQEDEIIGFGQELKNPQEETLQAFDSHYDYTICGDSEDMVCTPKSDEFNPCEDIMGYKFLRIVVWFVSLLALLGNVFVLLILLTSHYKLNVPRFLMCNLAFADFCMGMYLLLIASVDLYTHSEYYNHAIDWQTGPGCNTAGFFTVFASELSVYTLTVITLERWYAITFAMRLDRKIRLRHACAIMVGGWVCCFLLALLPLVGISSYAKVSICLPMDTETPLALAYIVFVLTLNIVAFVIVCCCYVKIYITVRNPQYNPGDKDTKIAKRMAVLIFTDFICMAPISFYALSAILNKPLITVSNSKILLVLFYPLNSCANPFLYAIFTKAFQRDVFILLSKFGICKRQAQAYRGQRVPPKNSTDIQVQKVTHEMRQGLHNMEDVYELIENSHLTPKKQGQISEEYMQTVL
Androgen receptor (Homo sapiens), sequence (P10275 whole entry, looked up): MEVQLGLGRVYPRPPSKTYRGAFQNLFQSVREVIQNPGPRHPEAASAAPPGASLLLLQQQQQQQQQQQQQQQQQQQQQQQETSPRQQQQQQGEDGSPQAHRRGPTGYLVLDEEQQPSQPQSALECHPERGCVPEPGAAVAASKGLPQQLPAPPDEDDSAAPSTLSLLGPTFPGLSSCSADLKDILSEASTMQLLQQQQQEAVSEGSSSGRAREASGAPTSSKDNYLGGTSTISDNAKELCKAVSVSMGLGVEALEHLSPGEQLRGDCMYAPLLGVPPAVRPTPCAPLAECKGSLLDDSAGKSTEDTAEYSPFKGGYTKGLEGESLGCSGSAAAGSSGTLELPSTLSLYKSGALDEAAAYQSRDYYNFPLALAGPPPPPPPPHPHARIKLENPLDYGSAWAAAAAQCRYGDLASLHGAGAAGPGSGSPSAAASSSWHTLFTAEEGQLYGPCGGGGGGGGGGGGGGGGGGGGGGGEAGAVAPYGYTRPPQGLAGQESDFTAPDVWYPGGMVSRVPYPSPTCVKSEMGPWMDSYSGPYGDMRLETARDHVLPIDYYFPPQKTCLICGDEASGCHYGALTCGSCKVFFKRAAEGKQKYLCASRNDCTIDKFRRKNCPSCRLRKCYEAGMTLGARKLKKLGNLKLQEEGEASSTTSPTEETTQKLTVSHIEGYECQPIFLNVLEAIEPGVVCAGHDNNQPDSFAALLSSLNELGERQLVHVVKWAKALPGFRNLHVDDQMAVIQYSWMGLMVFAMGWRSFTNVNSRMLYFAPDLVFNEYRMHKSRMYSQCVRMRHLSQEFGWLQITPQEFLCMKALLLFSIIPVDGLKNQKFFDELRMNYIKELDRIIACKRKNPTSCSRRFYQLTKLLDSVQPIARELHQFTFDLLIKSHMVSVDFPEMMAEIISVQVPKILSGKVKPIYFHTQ

For the molecule `Cc1cccc(C#N)c1`, the outcome in test [1], in test [4] and in test [7] was inactive. The Potency result in test [2], in test [3], in test [5], in test [6], in test [8] and in [9] was “inactive” each time. Moreover, the Potency result in test [10], in test [11], in test [12], in test [13], in test [14] and in test [15] was “inactive” throughout.
For `CCOC(=O)CP(=O)(OCC)OCC`, the result in test [1], in [4], in [7] and in test [16] was inactive. For the same molecule, the Potency result in test [2], in test [3], in test [5], in test [8], in [9] and in test [10] was “inactive” each time. Besides, the Potency result in test [11], in test [12], in test [13], in test [14], in test [15] and in test [17] was “inactive” throughout.
As for `C=C(C)[C@@H]1CC=C(C=O)CC1`, the result in test [1], in test [4] and in [7] was inactive. Also, the Potency entry in test [2], in test [3], in [5], in test [6], in [8] and in test [10] was “inactive” throughout. In addition, the Potency result in [11], in test [12], in test [13], in test [14], in [15] and in test [17] was “inactive” in each case.
Take `OC(Cn1cncn1)(c1ccc(F)cc1)c1ccccc1F` (centres undefined): the result in test [1], in test [4], in test [7] and in test [16] was inactive. The Potency result in test [2], in [5], in test [6], in test [8], in test [9] and in test [10] was “inactive” throughout. Further, the Potency result in test [11], in test [12], in test [13], in test [14] and in [15] was “inactive” in each case.
Take `CCSC(=O)N(CC)C1CCCCC1`: the outcome in test [1], in test [4] and in [7] was inactive. Besides, the Potency result in test [2], in test [5], in test [6], in test [8], in [10] and in test [11] was “inactive” throughout. Besides, the Potency result in [12], in test [13], in test [14], in test [15] and in test [17] was “inactive” each time.
Take `O=C1OC(=O)C2C1C1(Cl)C(Cl)=C(Cl)C2(Cl)C1(Cl)Cl` (centres undefined): the outcome in test [1], in test [4], in test [7] and in [16] was inactive. Besides, the Potency result in [2], in test [3], in [8], in [9], in test [10] and in test [11] was “inactive” throughout. Further, the Potency entry in test [12], in test [13], in [14], in test [15] and in [17] was “inactive” in each case.
On to `Nc1c(Br)cc([N+](=O)[O-])cc1[N+](=O)[O-]`, for which the result in test [1], in test [4] and in test [7] was inactive. Besides, the Potency entry in test [2], in test [3], in [6], in [18], in test [12] and in test [13] was “inactive” throughout. The Potency result in test [14] and in test [15] was “inactive” in each case. The Potency in test [8] and in [17] was 31 µM (active) throughout.
For the molecule `Oc1c(Cl)cccc1Cl`, the result in [1], in test [4] and in test [7] was inactive. The Potency result in test [2], in test [5], in [6], in test [8], in [9] and in [10] was “inactive” each time. For the same molecule, the Potency entry in test [11], in test [12], in [13], in [14], in [15] and in test [17] was “inactive” throughout.
Regarding `CC(N)=S`, the result in test [1], in [4], in [7] and in [16] was inactive. Further, the Potency entry in test [3], in test [5], in test [6], in test [8], in test [9] and in test [10] was “inactive” each time. For the same molecule, the Potency result in [11], in [12], in [14], in test [15] and in test [17] was “inactive” in each case.
Turning to `CN(C)CCc1ccc(O)cc1`, the outcome in [1], in [19], in [4] and in test [7] was inactive. Also, the Potency entry in test [3], in test [5], in [6], in test [8], in test [10] and in [11] was “inactive” throughout. The Potency result in test [12], in test [14], in test [15] and in test [17] was “inactive” in each case.
With `COC(=O)c1c(C(F)F)nc(C(F)(F)F)c(C2=NCCS2)c1CC(C)C`, the result in test [1], in test [4], in [7] and in [16] was inactive. Also, the Potency result in test [2], in [5], in test [6], in [8], in test [9] and in test [10] was “inactive” each time. Besides, the Potency result in test [11], in test [18], in test [12], in test [13], in test [14] and in test [15] was “inactive” in each case. The Potency entry in [17] was “inactive”.

Source of the values: PubChem BioAssay (Tox21).
